Records with an inconclusive call do not appear. Where a call stands in place of a potency, no number is given. Values without a mark were called inactive. Active and inactive are the calls of the source. The call rests on the fitted dose curve; in most records, active means well fitted curve in the direction sought with a large enough effect; inconclusive means small, poorly fitted or top-dose-only effect, or another doubt; inactive means no such curve, though single readings can be large; an effect the other way counts as inactive or inconclusive.
Columns and labels:
[1] = P-glycoprotein substrates identified in KB-3-1 adenocarcinoma cell line, qHTS therapeutic library screen (AID 1346986); details: KB-3-1 parental cells viability, CellTiter-Glo, 72 h; series mostly up to 44.5 µM; further: nearly all actives have a fitted effect of over 60% in size
Procedure, shortened: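 In 1536-well format, 500 cells/well received pinned compound titrations and were incubated 72 h, 5% CO2. Viability was read by CellTiter-Glo; cytotoxic if AC50 < 10 uM and efficacy >50%.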

[2] = P-glycoprotein substrates identified in KB-8-5-11 adenocarcinoma cell line, qHTS therapeutic library screen (AID 1346987); details: KB-8-5-11 (P-gp overexpressing) viability, CellTiter-Glo, 72 h; series mostly up to 44.5 µM; further: nearly all actives have a fitted effect of over 65% in size; further: potency means the concentration at half of the fitted maximal effect
Procedure, shortened: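 Luminescence from CellTiter-Glo, read 5 min after addition, quantified survival of KB-8-5-11 (P-gp-overexpressing) cells exposed to compounds for 72 h. AC50 was derived from concentration-response curves.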

[3] = qHTS assay for cell viability of the p53RE-bla HCT-116 cell line (AID 743292); details: p53RE-bla HCT-116 viability, ATP luminescence, 16 h; series mostly up to 95 µM; further: nearly all actives have a fitted effect of over 55% in size
Procedure, shortened: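 CellSensor p53RE-bla HCT-116 cells, 4,000/well, preincubated 5 h at 37 C, then exposed to compounds in DMSO for 16 h at 37 C. Viability read as CellTiter-Glo luminescence (intracellular ATP) after 30 min at room temperature.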

CC1=C2C(=O)C3[C@@H](CC=C4C[C@@H](O)CC[C@@]43C)[C@@H]2CC[C@]12O[C@@H]1C[C@H](C)CN[C@H]1[C@H]2C (stereo partly specified)
Potency [1]: inactive
Potency [2]: inactive

C/C=C(\C)C(=O)OC1C(C)OC(OC2C(C)OC(OC3CCC4(C)C(=CCC5C4CCC4(C)C(C(C)OC6OC(COC7OC(CO)C(O)C(O)C7O)C(O)C(O)C6O)CCC54O)C3)CC2OC)C(O)C1OC (stereo unspecified)
activity change, negative = cytotoxicity [2]: 7.92% [at 9.29 µM]

COC1CC(O[C@H]2CC[C@@]3(C)C(=CCC4C3C(O)[C@@H](O)[C@]3(C)[C@@H](C(C)=O)CC[C@]43O)C2)OC(C)C1OC1CC(OC)C(OC2OC(C)C(O)C(O)C2O)C(C)O1 (stereo partly specified)
outcome [1]: inactive [at 9.29 µM]
outcome [2]: inactive [at 9.29 µM]

Cc1cn(C[C@H](N)C(=O)O)c(=O)n(Cc2cc(-c3ccccc3)sc2C(=O)O)c1=O
Potency [1]: inactive
Potency [2]: inactive

Clc1ccc(N2C[C@H]3CC[C@@H](C2)N3)nn1
Potency [2]: inactive

CC(=O)O[C@H]1C[C@@H](OC(C)=O)C(C)(C)C2C[C@@H](O)[C@]3(C)C(CC[C@@]4(C)[C@H](C5=CC(=O)OC5O)C[C@H]5O[C@]543)[C@]21C (stereo partly specified)
Potency [2]: inactive

COC1=CC(=O)O[C@@H](/C=C/c2ccccc2)C1
Potency [3]: inactive
Potency [1]: inactive
Potency [2]: inactive

CN1C(=O)c2ccccc2NC(=O)C1Cc1ccccc1 (stereo unspecified)
Potency [2]: inactive

CCc1c(C(=O)C(N)=O)c2c(OCC(=O)OC)cccc2n1Cc1ccccc1
Potency [1]: inactive
Potency [2]: inactive

CC12CCC3C(CCC4(O)CC(O)CCC34C=O)C1(O)CCC2C1=CC(=O)OC1 (stereo unspecified)
Potency [2]: 651 nM (active)

CCCCCCn1c(=O)c(C(=O)Nc2ccc(C(=O)OCCC)cc2)c(O)c2ccccc21
outcome [1]: inactive [at 9.29 µM]
outcome [2]: inactive [at 9.29 µM]

CCC(C)(C#N)O[C@@H]1O[C@H](CO)[C@@H](O)[C@H](O)[C@H]1O (stereo partly specified)
Potency [1]: inactive
Potency [2]: inactive

C[C@@](O)(COc1ccc(C#N)cc1)C(=O)Nc1ccc(C#N)c(C(F)(F)F)c1
Potency [2]: inactive

COC(=O)C1(C)CCC(O)C2(C)c3c(O)cc(C(C)C)cc3C(O)C(OC(C)=O)C12 (stereo unspecified)
Potency [1]: inactive
Potency [2]: inactive

COC1=CC(=O)O[C@@H](CCc2ccccc2)C1
Potency [1]: inactive
Potency [2]: inactive

C[C@@]1(C(=O)O)CC[C@]2(C)CC[C@]3(C)C4=CC(=O)c5cc(O)c(O)cc5[C@]4(C)CC[C@@]3(C)[C@@H]2C1
Potency [1]: inactive
Potency [2]: inactive

C/C=C(\C)C(=O)OC1CC2C(C)(C)OC(=O)CC(OC(C)=O)C2(C)C2CC(OC(=O)C(C)C)C3(C)C(c4ccoc4)CC4OC43C12C (stereo unspecified)
Potency [2]: inactive

CC[C@H]1CN2CC[C@H]1C[C@@H]2[C@@H](O)c1ccnc2ccc(OC)cc12
Potency [2]: inactive

C1=C2CCCN[C@H]2[C@@H]2C[C@H]1[C@H]1CCCCN1C2
Potency [1]: inactive
Potency [2]: inactive

CCCN1CCO[C@H]2c3cc(O)ccc3OC[C@@H]21
Potency [1]: inactive
Potency [2]: inactive

CN(C)CCc1c[nH]c2ccc(CN3CCN(C)S3(=O)=O)cc12
Potency [2]: inactive

Oc1ccc2c3c1O[C@H]1[C@H](N(CCCl)CCCl)CC[C@@]4(O)[C@@H](C2)N(CC2CC2)CC[C@]314
outcome [1]: inactive [at 9.29 µM]
activity change, negative = cytotoxicity [2]: 0.87% [at 9.29 µM]

COCC1OC(=O)c2coc3c2C1(C)C1=C(C3=O)C2CCC(=O)C2(C)CC1O (stereo unspecified)
Potency [1]: inactive
Potency [2]: inactive

CC(=O)OC1CC(O)C2(C)C(CC(OC(C)=O)C3(C)C2CCC2(C)C(c4ccoc4)C(=O)C4OC423)C1(C)C (stereo unspecified)
Potency [2]: inactive

C[C@]12CC[C@@H](O)C[C@H]1CC[C@@H]1[C@@H]2CC[C@]2(C)C(=O)CC[C@@H]12
Potency [1]: inactive
Potency [2]: inactive

CN1C(=O)N(c2ccc(C#N)c(C(F)(F)F)c2)C(=O)[C@]1(CO)c1ccccc1
Potency [1]: inactive
Potency [2]: inactive

COC(=O)C1(C)CCC(O)C2(C)c3cc(O)c(C(C)C)cc3C(O)C(OC(C)=O)C12 (stereo unspecified)
Potency [1]: inactive
Potency [2]: inactive

CCC1NC(=O)C2C(Cl)C(Cl)CN2C(=O)C(C(C)O)NC(=O)CC(c2ccccc2)NC(=O)C(CO)NC1=O (stereo unspecified)
Potency [1]: inactive
Potency [2]: inactive

O=C(O)c1ccnc2cc(C(OCCN3CCCCC3)c3ccccc3Cl)[nH]c12 (stereo unspecified)
Potency [1]: inactive
Potency [2]: inactive

C[C@@H]1C(=O)O[C@H]2[C@H](O)[C@@]34[C@@H]5OC(=O)[C@@]3(O[C@@H]3OC(=O)[C@@H](O)[C@@]34[C@H](C(C)(C)C)[C@H]5O)[C@@]12O
Potency [1]: inactive
Potency [2]: inactive

C[C@H]1C(=O)O[C@H]2[C@H](O)[C@]34C5OC(=O)[C@]3(O[C@@H]3OC(=O)[C@H](O)C34[C@H](C(C)(C)C)[C@H]5O)C12O (stereo partly specified)
Potency [1]: inactive
Potency [2]: inactive

CN1[C@H]2C[C@H](OC(=O)[C@H](CO)c3ccccc3)C[C@@H]1[C@@H](O)C2
Potency [2]: inactive

CC(C)C1(OO)C=C2C(=O)CC3C(C)(C(=O)O)CCCC3(C)C2CC1 (stereo unspecified)
Potency [2]: inactive

C=C(CO)C(=O)O[C@H]1C/C(C)=C/CC/C(CO)=C/[C@H]2OC(=O)C(=C)[C@H]12
Potency [1]: inactive
Potency [2]: inactive

COC(=O)C12C(=O)C(C)(O)C(=O)C1(C)C(C)=CC1C34CCC(OC3=O)C(C)(CO)C4CCC12C (stereo unspecified)
Potency [1]: inactive
Potency [2]: inactive

CC(=O)OC1CC(O)C(C)(C)C2CC(OC(C)=O)C3(C)C(CCC4(C)C(c5ccoc5)C(=O)C5OC543)C12C (stereo unspecified)
Potency [2]: inactive

COc1cc(C)[nH]c(=O)c1CNC(=O)c1c(C)n([C@H](C)C2CCOCC2)c2ccccc12
Potency [1]: inactive
Potency [2]: inactive

C/C=C(\C)C(=O)O[C@H]1[C@H](OC(C)=O)[C@]2(CO)[C@H](O)[C@H](O)[C@]3(C)C(=CCC4[C@@]5(C)CC[C@H](O[C@@H]6O[C@H](C(=O)O)[C@@H](O)[C@H](O[C@@H]7OC[C@H](O)[C@H](O[C@@H]8OC[C@H](O)[C@H](O)[C@H]8O)[C@H]7O)[C@H]6O[C@@H]6O[C@H](CO)[C@@H](O)[C@H](O)[C@H]6O)C(C)(C)C5CC[C@]43C)[C@@H]2CC1(C)C (stereo partly specified)
outcome [1]: inactive [at 9.29 µM]
outcome [2]: inactive [at 9.29 µM]

CO[C@H]1[C@H](O)[C@H](O[C@H]2CC[C@]3(C)C4CC[C@]5(C)[C@H](C6=CC(=O)OC6)CC[C@]5(O)C4CC[C@@H]3C2)O[C@@H](C)[C@@H]1O (stereo partly specified)
Potency [2]: 56.3 nM (active)

CN1[C@@H]2CC[C@H]1CC(OC(=O)C1C=Nc3ccccc31)C2 (stereo partly specified)
Potency [2]: inactive

Reference: PubChem BioAssay (NCATS)
